Read-out in assay [1]: Vascular cell adhesion molecule 1 (VCAM1), VCAM1 (gene 7412)
In words: BSK_4H_VCAM1: BioMAP Diversity Plus: 4H Assay for Vascular cell adhesion molecule 1 (VCAM1) Biomarker Activity (AID 2283033).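 As to outcome: cell-surface VCAM-1 protein measured by ELISA.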 The settings on record: primary human endothelial cells (HUVEC); actives raise or lower the signal. Put shortly:
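VCAM-1 ELISA read 24 h after chemical dosing of HUVEC in the BioMAP 4H system, with gain or loss of signal fitted relative to DMSO. Parallel SRB staining (560 nm) checked overt cytotoxicity.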

Read-out in assay [2]: Interferon-gamma inducible Protein 10 (IP10), CXCL10 (gene 3627)
In words: BSK_BE3C_IP10: BioMAP Diversity Plus: BE3C Assay for Interferon-gamma inducible Protein 10 (IP10) Biomarker Activity (AID 2283034). The settings on record: primary human bronchial epithelial cells; actives raise or lower the signal. The method in brief:
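IP-10 quantified by ELISA in human primary bronchial epithelial cell cultures at 24 hours post-dosing. Gain or loss of signal fitted relative to DMSO; parallel SRB staining assessed overt cytotoxicity.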

Read-out in assay [3]: Monokine induced gamma interferon (MIG), CXCL9 (gene 4283)
In words: BSK_BE3C_MIG: BioMAP Diversity Plus: BE3C Assay for Monokine induced gamma interferon (MIG) Biomarker Activity (AID 2283035). The following applies: primary human bronchial epithelial cells; actives raise or lower the signal. Put shortly:
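Dose cells (human primary bronchial epithelial), incubate 24 h, quantify MIG by ELISA, then fit concentration–response in both directions relative to DMSO control.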

Read-out in assay [4]: Transforming growth factor beta 1 (TGFb1), TGFB1 (gene 7040)
Briefly: BSK_BE3C_TGFb1: BioMAP Diversity Plus: BE3C Assay for Transforming growth factor beta 1 (TGFb1) Biomarker Activity (AID 2283036;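 as to outcome: TGF-b1 protein level measured by ELISA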). The following applies: primary human bronchial epithelial cells; actives raise or lower the signal. Put shortly:
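ELISA readout of TGF-b1 from human lung bronchial epithelial primary cells, taken 24 h post-treatment. Gain or loss of signal fitted relative to DMSO baseline, with parallel SRB staining for overt cytotoxicity.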

Read-out in assay [5]: Plasminogen activator inhibitor-1 (PAI1), SERPINE1 (gene 5054)
Briefly: BSK_BE3C_PAI1: BioMAP Diversity Plus: BE3C Assay for Plasminogen activator inhibitor-1 (PAI1) Biomarker Activity (AID 2283037). The following applies: primary human bronchial epithelial cells; actives raise or lower the signal. Put shortly:
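PAI-1 was measured by ELISA in human primary bronchial epithelial cultures 24 h after chemical dosing, with cytotoxicity checked by SRB total-protein staining in parallel cultures. Activity was fitted in both directions relative to DMSO.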

Read-out in assay [6]: urokinase plasminogen activator (uPA), PLAU (gene 5328)
Briefly: BSK_BE3C_uPA: BioMAP Diversity Plus: BE3C Assay for urokinase plasminogen activator (uPA) Biomarker Activity (AID 2283038).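 As to outcome: uPA protein level quantified by ELISA in cell cultures; uPA read one day after compound addition.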 The settings on record: primary human bronchial epithelial cells; actives raise or lower the signal. Put shortly: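 Using confluent primary human lung bronchial epithelial cultures, we dosed chemicals, waited 24 h, then ran a uPA ELISA, fitting bidirectionally against DMSO.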

Read-out in assay [7]: Urokinase-type plasminogen activator receptor (uPAR), PLAUR (gene 5329)
Briefly: BSK_BE3C_uPAR: BioMAP Diversity Plus: BE3C Assay for Urokinase-type plasminogen activator receptor (uPAR) Biomarker Activity (AID 2283039).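 As to outcome: cells exposed to compound for one day before measurement.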 The following applies: primary human bronchial epithelial cells; actives raise or lower the signal. Put shortly:
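uPAR levels were measured by ELISA after 24 h compound treatment of primary human bronchial epithelial cells, fitted in both directions relative to DMSO. Parallel SRB staining served as the cytotoxicity read-out.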

Read-out in assay [8]: Interleukin-6 (IL6), IL6 (gene 3569)
Briefly: BSK_CASM3C_IL6: BioMAP Diversity Plus: CASM3C Assay for Interleukin-6 (IL6) Biomarker Activity for (AID 2283040). The following applies: primary human coronary artery smooth muscle cells; actives raise or lower the signal.

Read-out in assay [9]: Tissue plasminogen activator (tPA), PLAT (gene 5327)
In words: BSK_BE3C_tPA: BioMAP Diversity Plus: BE3C Assay for Tissue plasminogen activator (tPA) Biomarker Activity (AID 2283041).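 As to outcome: tPA level quantified by ELISA one day after compound addition.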 The settings on record: primary human bronchial epithelial cells; actives raise or lower the signal. Put shortly: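 tPA measured by ELISA 24 h after dosing human primary bronchial epithelial cells (BE3C system). Changes in either direction were fitted against DMSO. Parallel cultures were stained with SRB to flag overt cytotoxicity.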

Read-out in assay [10]: Interleukin-8 (IL8), CXCL8 (gene 3576)
Briefly: BSK_CASM3C_IL8: BioMAP Diversity Plus: CASM3C Assay for Interleukin-8 (IL8) Biomarker Activity (AID 2283042).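 Also: IL-8 protein level quantified by ELISA.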 The following applies: primary human coronary artery smooth muscle cells; actives raise or lower the signal.

“And” between values parts separate entries of the source, which are not always exact repeats. Equal entries are not always repeated. Some structures have more than one record in an assay (separate samples or runs), and their calls can disagree. The source made the active and inactive calls. The calls were made as follows: active = hit-call score of the fitted dose curve at least 0.9, where 1 is the maximum; inactive = score below 0.9.

From PubChem BioAssay (EPA / NIEHS) come the findings set out here.

For `C=C(C)C(=O)OCCC(F)(F)C(F)(F)C(F)(F)C(F)(F)C(F)(F)C(F)(F)F`, the outcome in [1], in assay [2], in [3], in assay [4], in assay [5] and in [6] was inactive. The outcome in [7], in assay [8], in assay [9] and in assay [10] was inactive. Also, the AC50 in assay [8] was 20 µM (active); in assay [9], 3.97 µM (active).
On to `Cc1oc(-c2ccccc2)nc1CCOc1ccc(C[C@H](Nc2ccccc2C(=O)c2ccccc2)C(=O)O)cc1`, for which the AC50 in assay [1] is 33.5 µM (active); in assay [2], 2.55 µM (active); in assay [3], 4.79 µM (active); in assay [4], 5.06 µM (active); in [5] it was 5.29 µM (active); in assay [6] it was 1.8 µM (active). Besides, the AC50 in assay [7] is 3.63 µM (active); in assay [8] it was 29.9 µM (active). Moreover, the outcome in assay [9] and in assay [10] was inactive.
On to `c1ccc2c(c1)ccc1ccccc12`, for which the result in [1], in assay [2], in assay [3], in assay [4], in assay [5] and in [6] was inactive. Further, the result in [7], in [8], in assay [9] and in assay [10] was inactive.
With `OC1CCC(C2CCCCC2)CC1` (centres undefined), the outcome in [1], in assay [2], in [3], in assay [4], in assay [5] and in assay [6] was inactive. The outcome in [7], in assay [8], in [9] and in assay [10] was inactive.
`CCCOC(=O)c1ccc(O)cc1`: the result in [1], in assay [2], in assay [3], in assay [4], in [5] and in [6] was inactive. Besides, the outcome in [7], in assay [8], in assay [9] and in assay [10] was inactive.
For the molecule `CC#C[C@]1(O)CC[C@H]2[C@@H]3CCC4=CC(=O)CCC4=C3[C@@H](c3ccc(N(C)C)cc3)C[C@@]21C`, the AC50 is 26.4 µM (active) in assay [1]; 36.7 µM (active) in assay [2]; 12.9 µM (active) in [5]; 34.7 µM (active) in [6]; 33.7 µM (active) in assay [7]; 19.4 µM (active) in assay [9]. The AC50 in assay [10] was 5.69 µM (active). Besides, the outcome in assay [3], in assay [4] and in assay [8] was inactive.
Turning to `C#C[C@]1(O)CC[C@H]2[C@@H]3CCC4=CC(=O)CC[C@@H]4[C@H]3CC[C@@]21C`, the outcome in assay [1], in assay [2], in [3], in assay [4], in assay [5] and in assay [6] was inactive. For the same molecule, the outcome in assay [7], in assay [8], in assay [9] and in assay [10] was inactive.
On to `Cc1cc(C)c(O)c(C)c1`, for which the result in assay [1], in [2], in [3], in [4], in assay [5] and in assay [6] was inactive. The result in assay [7], in [8], in assay [9] and in assay [10] was inactive.
For the molecule `CCCCCCCC(=O)O`, the result in [1], in assay [2], in assay [3], in assay [4], in assay [5] and in [6] was inactive. Further, the outcome in [7], in assay [8], in [9] and in assay [10] was inactive.
Take `C[C@@H]1C[C@H]2[C@@H]3CCC4=CC(=O)C=C[C@]4(C)[C@@]3(F)[C@@H](O)C[C@]2(C)[C@@]1(O)C(=O)COP(=O)(O)O`: the result in assay [1], in assay [2], in assay [3], in assay [4], in assay [5] and in [6] was inactive. Further, the outcome in assay [7] and in assay [9] was inactive. Moreover, the AC50 was 0.763 µM (active) in assay [5]; 158 nM (active) and 1.34 µM (active) and 690 nM (active) in assay [8]; 478 nM (active) and 416 nM (active) in [9]; 176 nM (active) and 1.04 µM (active) and 101 nM (active) in assay [10].
For `Oc1cccc(O)c1`, the outcome in assay [1], in [2], in [3], in assay [4], in assay [5] and in assay [6] was inactive. In addition, the result in assay [7], in assay [8], in [9] and in assay [10] was inactive.
As to `CCC(C)(C)C1CCC(O)CC1` (centres undefined), the outcome in [1], in assay [2], in [3], in assay [4], in assay [5] and in [6] was inactive. Further, the result in assay [7], in [8], in assay [9] and in [10] was inactive.
As for `OCCC(F)(F)C(F)(F)C(F)(F)C(F)(F)C(F)(F)C(F)(F)F`, the outcome in assay [1], in [2], in [3], in assay [4], in assay [5] and in [6] was inactive. The outcome in assay [7], in assay [8], in assay [9] and in assay [10] was inactive.
Take `CC(C)(C)CC(C)(C)c1ccc(O)c(-n2nc3ccccc3n2)c1`: the result in assay [1], in [2], in assay [3], in assay [4], in assay [5] and in assay [6] was inactive. The result in assay [7], in assay [8], in assay [9] and in assay [10] was inactive.
As to `ClC1=C(Cl)C(Cl)(Cl)C(Cl)=C1Cl`, the AC50 in assay [1] was 6.5 µM (active); in [2], 6.61 µM (active); in [3], 10.1 µM (active); in assay [4] it was 5.53 µM (active); in [5], 5.25 µM (active); in assay [6], 7.28 µM (active). Moreover, the AC50 in [7] is 8.37 µM (active); in assay [8], 5.48 µM (active); in [9] it was 6.77 µM (active); in [10] it was 9.09 µM (active).
For `Nc1cccc2c(N)cccc12`, the outcome in [1], in assay [2], in assay [3], in [4], in assay [5] and in [6] was inactive. In addition, the result in [7], in [8], in [9] and in [10] was inactive.
